Data on 21 molecules can be found in PubChem BioAssay (Tox21).

Values without a mark were called inactive. Records with an inconclusive call do not appear. Activity calls are given as the source filed them. Calls follow the shape of the dose curve; as a rule, active = well fitted curve in the direction sought with a large enough effect in the repeat runs; inconclusive = weak or mixed curves; inactive = no such curve, though single readings can be large; an effect the other way counts as inactive or inconclusive.

Assay [1] is described as follows: Human pregnane X receptor (PXR) small molecule agonists, qHTS cell viability counter screen (AID 1346977). Also: nearly all actives have a fitted effect of over 50% in size. Also: potency is read from the fitted curve at half-maximal effect. In outline:
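Readout is CellTiter-Fluor fluorescence from PXR-Luc HepG2 cells. Plated cells rested 5hr, then were treated with compounds for 24hr at 37C and 5% CO2, with reagent present during the last hour.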

Assay [2] in a line: Caspase-3/7 induction in HepG2 cells by small molecules, qHTS assay (AID 1346978). Also: nearly all actives have a fitted effect of over 15% in size. Also: potency is read from the fitted curve at half-maximal effect. The gist of the method:
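Wild-type HepG2 cells, 2,000/well, settled 5 hr at 37 C and 5% CO2, then compound-treated for 17 hr; caspase-3/7 activity read by luminescent Caspase-Glo 3/7 after 30 min at room temperature.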
(qHTS replaces the single test concentration by a dilution series.)

The nature of assay [3]: Caspase-3/7 induction in CHO-K1 cells by small molecules, qHTS cell viability counter screen (AID 1346979). Also: nearly all actives have a fitted effect of over 35% in size. Also: potency is read from the fitted curve at half-maximal effect. In outline: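 To flag cytotoxic compounds, treated CHO-K1 wild-type cells were given CellTiter-Fluor at 16hr and read fluorescently after 1hr at 37C; the caspase-3/7 luminescence was measured in these same wells.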
A short description of assay [4]: Caspase-3/7 induction in CHO-K1 cells by small molecules, qHTS assay (AID 1346980). Also: nearly all actives have a fitted effect of over 15% in size. Also: potency is read from the fitted curve at half-maximal effect. The gist of the method: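 Wild-type CHO-K1 cells exposed to compounds for 17hr at 37 C, 5% CO2. Caspase-3/7 activity then measured by Caspase-Glo 3/7 luminescence after 30min at room temperature.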
The nature of assay [5]: Caspase-3/7 induction in HepG2 cells by small molecules, qHTS cell viability counter screen (AID 1346981). Also: nearly all actives have a fitted effect of over 30% in size. Also: potency is read from the fitted curve at half-maximal effect. As to activity change, negative = cytotoxicity: series mostly up to about 92 µM. The gist of the method:
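Steps: seed 2,000 HepG2 cells per well; incubate 5 hr at 37 C; pin-add compounds in DMSO; incubate 16 hr; add CellTiter-Fluor; after 1 hr at 37 C and 5% CO2, read fluorescence.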

Assay [6] addresses Nuclear receptor subfamily 1 group I member 2 (Homo sapiens) (UniProt O75469). The assay is described as follows: Human pregnane X receptor (PXR) small molecule agonists, qHTS assay (AID 1346982). Also: nearly all actives have a fitted effect of over 35% in size. Also: potency is read from the fitted curve at half-maximal effect. In outline:
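Agonist mode qHTS: PXR-Luc HepG2 cells plated 5 hr before DMSO-dissolved compounds were pinned in, cultured 24 hr at 37 C, 5% CO2; ONE-Glo luminescence readout.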

For assay [7], the target named is Cytochrome P450 2C19 (Homo sapiens) (UniProt P33261). The assay is described as follows: Cytochrome P450 Family 2 Subfamily C Member 19 (CYP2C19) small molecule antagonists: luciferase reporter qHTS assay (AID 1671197). Also: nearly all actives have a fitted effect of over 65% in size. Also: potency is read from the fitted curve at half-maximal effect. As to activity change, negative = inhibition: series mostly up to about 120 µM. The gist of the method: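 Inhibition of CYP2C19 was scored from loss of luminescence in a P450-Glo proluciferin substrate assay, NADPH-started and run 1 h at 37C, with ketoconazole as positive control.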
For orientation: A reporter such as luciferase makes a cellular process visible.

Assay [8] deals with Cytochrome P450 2C9 (Homo sapiens) (UniProt P11712). The assay is described as follows: Cytochrome P450 Family 2 Subfamily C Member 9 (CYP2C9) small molecule antagonists: luciferase reporter qHTS assay (AID 1671198). Also: nearly all actives have a fitted effect of over 50% in size. Also: potency is read from the fitted curve at half-maximal effect. As to activity change, negative = inhibition: series mostly up to about 120 µM. In outline: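 P450-Glo proluciferin substrate with CYP2C9 enzyme; 10 min RT preincubation, then NADPH regeneration 1 h at 37C; luciferin detection reagent 20 min RT, luminescence in relative luminescence units.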

Assay [9] has as its target Voltage-gated inwardly rectifying potassium channel KCNH2 (Homo sapiens) (UniProt Q12809). In words: Human Ether-a-go-go-Related Gene (hERG) channel small molecule antagonists: fluorescence cell-based qHTS assay (AID 1671200).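 Also: hERG-expressing U2OS cells given a thallium stimulus after FluxOR II dye loading; series mostly up to about 77 µM; nearly all actives have a fitted effect of over 50% in size.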 In outline: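 Measured: Tl+ flux via fluorescence (480/540 nm) in hERG-expressing U2OS cells after 1 h dye loading at room temperature.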
A general note: The hERG channel carries a current that helps repolarise heart muscle cells.

The target in assay [10] is Cytochrome P450 2D6 (Homo sapiens) (UniProt P10635). In words: Cytochrome P450 Family 2 Subfamily D Member 6 (CYP2D6) small molecule antagonists: luciferase reporter qHTS assay (AID 1671196). Also: nearly all actives have a fitted effect of over 50% in size. Also: potency is read from the fitted curve at half-maximal effect. As to activity change, negative = inhibition: series mostly up to about 120 µM. The gist of the method: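 P450-Glo format: CYP2D6 converts a proluciferin substrate to luciferin in an NADPH-driven reaction lasting 1 h at room temperature. Light output, proportional to CYP2D6 activity, reflects interference by test chemicals.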

Assay [11] has as its target Cytochrome P450 3A4 (Homo sapiens) (UniProt P08684). In words: Cytochrome P450 Family 3 Subfamily A Member 4 (CYP3A4) small molecule antagonists: luciferase reporter qHTS assay (AID 1671201). Also: nearly all actives have a fitted effect of over 50% in size. Also: potency is read from the fitted curve at half-maximal effect. As to activity change, negative = inhibition: series mostly up to about 120 µM. In outline: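 Setup: enzyme-substrate mix, compound pin transfer, 10 min RT. Reaction: NADPH regeneration solution, 1 h RT. Readout: detection reagent stops turnover, luminescence measured after 20 min, expressed in relative luminescence units.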

The target in assay [12] is Cytochrome P450 1A2 (Homo sapiens) (UniProt P05177). In words: Cytochrome P450 Family 1 Subfamily A Member 2 (CYP1A2) small molecule antagonists: luciferase reporter qHTS assay (AID 1671199). Also: nearly all actives have a fitted effect of over 50% in size. Also: potency is read from the fitted curve at half-maximal effect. As to activity change, negative = inhibition: series mostly up to about 120 µM. The gist of the method: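 Inhibition of CYP1A2 conversion of proluciferin to luciferin, detected by luminescence. Reaction run 1 h at room temperature with NADPH regeneration after brief compound preincubation.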
% is scaled to controls: 0 for no effect and ±100 for the full control effect.

Cytochrome P450 1A2 (Homo sapiens), sequence (P05177 whole entry, looked up): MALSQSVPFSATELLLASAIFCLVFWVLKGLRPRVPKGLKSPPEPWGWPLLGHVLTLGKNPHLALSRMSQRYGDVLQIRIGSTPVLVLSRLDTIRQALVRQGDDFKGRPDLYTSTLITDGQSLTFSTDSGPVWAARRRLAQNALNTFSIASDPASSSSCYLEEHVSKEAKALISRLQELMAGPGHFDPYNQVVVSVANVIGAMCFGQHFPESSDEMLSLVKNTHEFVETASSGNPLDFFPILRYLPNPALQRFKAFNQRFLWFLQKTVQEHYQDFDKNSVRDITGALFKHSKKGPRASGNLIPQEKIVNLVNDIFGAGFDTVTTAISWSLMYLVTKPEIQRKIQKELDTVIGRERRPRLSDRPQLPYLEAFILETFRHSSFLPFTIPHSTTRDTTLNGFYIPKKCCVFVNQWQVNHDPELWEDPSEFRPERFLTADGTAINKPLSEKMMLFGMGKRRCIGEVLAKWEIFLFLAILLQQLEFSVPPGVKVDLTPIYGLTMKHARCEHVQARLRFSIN
Cytochrome P450 2C19 (Homo sapiens), sequence (P33261 whole entry, looked up): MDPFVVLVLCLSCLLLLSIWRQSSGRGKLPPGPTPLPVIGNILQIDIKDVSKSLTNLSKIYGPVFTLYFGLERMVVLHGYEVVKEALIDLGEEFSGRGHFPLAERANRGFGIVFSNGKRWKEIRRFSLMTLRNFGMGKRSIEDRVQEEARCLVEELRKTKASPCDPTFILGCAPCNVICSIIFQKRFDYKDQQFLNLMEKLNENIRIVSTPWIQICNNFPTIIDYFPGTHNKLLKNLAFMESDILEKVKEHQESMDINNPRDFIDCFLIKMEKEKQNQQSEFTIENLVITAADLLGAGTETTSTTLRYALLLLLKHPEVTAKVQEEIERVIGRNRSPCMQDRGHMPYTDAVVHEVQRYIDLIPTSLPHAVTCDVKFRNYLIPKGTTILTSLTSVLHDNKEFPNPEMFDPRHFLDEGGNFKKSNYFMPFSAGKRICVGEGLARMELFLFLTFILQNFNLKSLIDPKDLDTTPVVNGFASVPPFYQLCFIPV
Nuclear receptor subfamily 1 group I member 2 (Homo sapiens), sequence (O75469 whole entry, looked up): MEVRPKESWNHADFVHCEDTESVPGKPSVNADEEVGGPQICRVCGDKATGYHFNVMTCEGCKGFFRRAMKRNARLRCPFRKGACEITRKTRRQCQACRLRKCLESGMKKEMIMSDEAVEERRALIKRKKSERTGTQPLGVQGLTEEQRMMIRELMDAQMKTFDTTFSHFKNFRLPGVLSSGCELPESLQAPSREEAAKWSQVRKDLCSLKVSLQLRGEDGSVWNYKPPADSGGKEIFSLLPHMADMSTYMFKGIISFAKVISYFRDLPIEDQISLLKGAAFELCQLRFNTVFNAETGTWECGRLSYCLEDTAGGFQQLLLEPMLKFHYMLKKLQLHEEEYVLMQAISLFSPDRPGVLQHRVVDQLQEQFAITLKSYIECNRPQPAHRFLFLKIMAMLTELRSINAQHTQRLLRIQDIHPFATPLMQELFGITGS
Cytochrome P450 3A4 (Homo sapiens), sequence (P08684 whole entry, looked up): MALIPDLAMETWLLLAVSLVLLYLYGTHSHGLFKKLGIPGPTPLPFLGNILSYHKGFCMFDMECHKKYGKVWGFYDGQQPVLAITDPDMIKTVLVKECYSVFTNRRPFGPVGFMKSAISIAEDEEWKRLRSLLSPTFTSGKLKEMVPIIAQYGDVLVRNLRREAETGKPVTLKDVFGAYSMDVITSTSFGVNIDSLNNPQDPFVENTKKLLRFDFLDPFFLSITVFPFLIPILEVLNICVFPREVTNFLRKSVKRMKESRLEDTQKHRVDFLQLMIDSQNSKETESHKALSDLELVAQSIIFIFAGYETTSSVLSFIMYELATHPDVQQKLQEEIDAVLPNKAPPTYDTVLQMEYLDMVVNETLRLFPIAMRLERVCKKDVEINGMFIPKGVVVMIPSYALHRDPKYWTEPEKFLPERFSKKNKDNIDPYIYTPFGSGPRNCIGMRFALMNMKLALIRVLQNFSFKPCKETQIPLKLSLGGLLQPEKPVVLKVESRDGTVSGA
Voltage-gated inwardly rectifying potassium channel KCNH2 (Homo sapiens), sequence (Q12809 whole entry, looked up): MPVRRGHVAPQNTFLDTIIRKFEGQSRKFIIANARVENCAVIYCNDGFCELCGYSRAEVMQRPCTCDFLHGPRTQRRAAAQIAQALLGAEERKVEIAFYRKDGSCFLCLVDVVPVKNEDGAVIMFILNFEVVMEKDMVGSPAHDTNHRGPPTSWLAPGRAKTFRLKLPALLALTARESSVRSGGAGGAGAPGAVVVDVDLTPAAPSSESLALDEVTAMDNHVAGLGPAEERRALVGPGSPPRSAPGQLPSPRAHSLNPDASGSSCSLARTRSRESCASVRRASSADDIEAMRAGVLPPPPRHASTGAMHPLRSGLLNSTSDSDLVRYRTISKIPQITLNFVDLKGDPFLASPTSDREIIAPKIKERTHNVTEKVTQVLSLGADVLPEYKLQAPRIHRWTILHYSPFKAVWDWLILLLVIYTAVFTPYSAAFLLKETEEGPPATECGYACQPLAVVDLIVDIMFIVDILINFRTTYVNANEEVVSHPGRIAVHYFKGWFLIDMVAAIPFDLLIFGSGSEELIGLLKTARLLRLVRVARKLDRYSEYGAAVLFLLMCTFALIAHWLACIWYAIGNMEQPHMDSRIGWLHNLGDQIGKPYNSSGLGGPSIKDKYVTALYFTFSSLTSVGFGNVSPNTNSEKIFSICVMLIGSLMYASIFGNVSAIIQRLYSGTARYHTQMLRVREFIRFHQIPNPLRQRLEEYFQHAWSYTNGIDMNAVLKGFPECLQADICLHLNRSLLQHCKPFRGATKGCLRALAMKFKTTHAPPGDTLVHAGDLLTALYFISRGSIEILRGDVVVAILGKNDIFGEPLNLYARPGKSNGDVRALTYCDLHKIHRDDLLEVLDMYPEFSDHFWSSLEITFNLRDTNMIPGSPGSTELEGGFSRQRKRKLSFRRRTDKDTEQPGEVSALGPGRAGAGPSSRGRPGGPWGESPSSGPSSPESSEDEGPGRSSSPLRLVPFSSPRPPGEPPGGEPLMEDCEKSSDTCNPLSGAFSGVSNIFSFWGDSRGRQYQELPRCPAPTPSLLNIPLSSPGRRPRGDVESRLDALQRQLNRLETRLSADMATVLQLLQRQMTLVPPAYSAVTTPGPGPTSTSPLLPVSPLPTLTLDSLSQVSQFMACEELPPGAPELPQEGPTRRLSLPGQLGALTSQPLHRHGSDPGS
Cytochrome P450 2C9 (Homo sapiens), sequence (P11712 whole entry, looked up): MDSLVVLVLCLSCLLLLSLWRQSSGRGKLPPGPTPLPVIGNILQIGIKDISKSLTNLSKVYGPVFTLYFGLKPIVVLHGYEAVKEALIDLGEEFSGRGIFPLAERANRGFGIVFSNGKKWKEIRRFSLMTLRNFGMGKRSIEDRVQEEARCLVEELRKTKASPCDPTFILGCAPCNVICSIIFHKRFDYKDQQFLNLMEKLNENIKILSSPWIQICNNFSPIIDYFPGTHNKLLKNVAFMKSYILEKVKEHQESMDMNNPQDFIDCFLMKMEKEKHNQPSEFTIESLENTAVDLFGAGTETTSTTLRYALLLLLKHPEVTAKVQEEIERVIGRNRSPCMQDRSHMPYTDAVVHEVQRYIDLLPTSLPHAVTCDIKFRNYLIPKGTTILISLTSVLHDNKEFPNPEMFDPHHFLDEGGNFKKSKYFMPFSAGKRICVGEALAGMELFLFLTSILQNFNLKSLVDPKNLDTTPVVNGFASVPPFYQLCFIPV
Cytochrome P450 2D6 (Homo sapiens), sequence (P10635 whole entry, looked up): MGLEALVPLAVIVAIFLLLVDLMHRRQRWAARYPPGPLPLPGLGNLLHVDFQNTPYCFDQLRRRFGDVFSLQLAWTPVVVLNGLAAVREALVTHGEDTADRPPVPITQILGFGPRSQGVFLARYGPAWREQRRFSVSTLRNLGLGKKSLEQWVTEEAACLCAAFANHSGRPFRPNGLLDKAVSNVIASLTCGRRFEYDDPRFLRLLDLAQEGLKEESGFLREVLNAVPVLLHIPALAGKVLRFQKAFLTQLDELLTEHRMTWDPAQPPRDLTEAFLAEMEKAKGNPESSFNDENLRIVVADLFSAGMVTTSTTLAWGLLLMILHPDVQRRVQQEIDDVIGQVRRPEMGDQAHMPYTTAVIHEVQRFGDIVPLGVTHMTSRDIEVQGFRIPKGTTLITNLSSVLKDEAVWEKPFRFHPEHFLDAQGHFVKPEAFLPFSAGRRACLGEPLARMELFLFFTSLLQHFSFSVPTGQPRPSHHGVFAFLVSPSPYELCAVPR

For `C/C=C/C(=O)CC`, the activity change, negative = cytotoxicity in assay [1] was -29.3% [at 19 µM]; in [3], 0.0214% [at 19 µM]; in assay [5], -1.71% [at 19 µM]. Moreover, in assay [2], the caspase activation is 0.108% [at 19 µM]. The caspase-3/7 activation in assay [4] is 1.13% [at 19 µM]. Besides, in assay [6], the Potency was 10.5 µM (active). The Potency result in assay [7] is “inactive”. For the same molecule, the activity change, negative = inhibition in [8] was -11% [at 23.6 µM]; in [9] it was 2.39% [at 15.8 µM].
As to `CC(C)(O)c1ccc(CNC(=O)c2cccnc2Oc2ccc(F)cc2)cc1`, the Potency result in assay [1], in assay [2], in assay [3], in assay [4], in [5] and in [10] was “inactive” throughout. In addition, the Potency entry in assay [9] was “inactive”. In addition, the results for the Potency in assay [6], in assay [8] and in assay [11] were 54.5 µM (active), 22.4 µM (active) and 31.7 µM (active), respectively.
`CCOC(=O)C(=O)CCc1ccccc1`: the Potency result in assay [1], in assay [2], in [3], in assay [4], in assay [5] and in [6] was “inactive” each time. Also, the Potency entry in assay [12], in [9] and in assay [11] was “inactive” each time. Further, the Potency in [7] was 8.71 µM (active).
As to `O=C(OCCc1ccccc1)c1ccccc1`, the Potency result in assay [1], in [2], in assay [3], in assay [4], in assay [5] and in assay [6] was “inactive” throughout. Besides, in [11], the Potency result is “inactive”. In addition, the Potency in assay [8] was 31.7 µM (active); in [12], 20 µM (active).
`C=C(C)C(=O)OCC`: the Potency result in assay [1], in assay [2], in assay [3], in [4], in assay [5] and in assay [6] was “inactive” throughout. Besides, the Potency entry in assay [8], in [12], in assay [9] and in [11] was “inactive” each time.
Turning to `CN1Cc2cc(C(=O)N3CCC(C4CCNCC4)CC3)ccc2NC(CC(=O)O)C1=O` (configuration not stated), the Potency entry in [1], in assay [2], in [3], in assay [4], in assay [5] and in assay [6] was “inactive” each time. Besides, the Potency entry in assay [10], in assay [8], in assay [12], in [9] and in [11] was “inactive” each time.
`CC(C)(CO)[N+](=O)[O-]`: the Potency entry in assay [1], in [2], in assay [3], in assay [4], in assay [5] and in assay [6] was “inactive” throughout. The Potency result in [10], in [8], in assay [12], in [9] and in assay [11] was “inactive” throughout.
In the case of `COc1cc2nc(Cl)nc(N)c2cc1OC`, the Potency entry in assay [1], in assay [2], in assay [3], in assay [4], in assay [5] and in assay [6] was “inactive” throughout. The Potency result in [10], in assay [8] and in assay [9] was “inactive” each time. Further, the Potency in assay [12] is 2.75 µM (active).
`CCCCC(CC)CN1C(=O)C2C3C=CC(C3)C2C1=O` (configuration not stated): the Potency entry in [1], in assay [2], in assay [3], in [4] and in [5] was “inactive” in each case. Further, the Potency is 27.3 µM (active) in [6]; 31.7 µM (active) in assay [10]; 7.96 µM (active) in assay [8]; 17.8 µM (active) in [12]; 1 µM (active) in [11].
Consider `C=C(C)C(=O)OCCOCC`, for which the Potency entry in [1], in assay [2], in [3], in [4], in assay [5] and in assay [6] was “inactive” in each case. Further, the Potency entry in [9] and in assay [11] was “inactive” throughout. In addition, the Potency in assay [10] was 31.9 µM (active); in assay [7] it was 80 µM (active); in assay [12], 40.1 µM (active).
For the molecule `C[Si](C)(CCCN)O[Si](C)(C)CCCN`, the Potency result in assay [1], in [2], in assay [3], in assay [4], in assay [5] and in assay [6] was “inactive” each time. For the same molecule, in assay [9], the Potency result was “inactive”. The Potency in assay [10] was 22.4 µM (active); in assay [7], 39.9 µM (active); in assay [12], 25.2 µM (active); in assay [11], 2.52 µM (active).
In the case of `CCN(CC)CCNC(=O)c1cc(Br)c(N)cc1OC`, the Potency entry in assay [1], in assay [2], in assay [3], in [4], in assay [5] and in [6] was “inactive” in each case. Moreover, the Potency result in assay [8] and in assay [11] was “inactive” throughout. The Potency in assay [10] is 4.9 µM (active).
Consider `COC(=O)c1ccc(I)cc1S(=O)(=O)NC(=O)Nc1nc(C)nc(OC)n1`, for which the Potency entry in assay [1], in [2], in assay [3], in assay [4], in assay [5] and in assay [6] was “inactive” throughout. In addition, the Potency result in assay [7], in assay [9] and in assay [11] was “inactive” each time. Besides, the Potency in [8] was 34.1 µM (active).
For `CCCCCC[C@@H](O)C/C=C\CCCCCCCC(=O)OC`, the Potency result in assay [1], in assay [2], in assay [3], in assay [4], in assay [5] and in assay [6] was “inactive” each time. In addition, the Potency result in [10], in assay [9] and in [11] was “inactive” in each case. The Potency in assay [8] is 12.7 µM (active); in assay [12], 35.7 µM (active).
On to `CC(=O)c1cccc([N+](=O)[O-])c1`, for which the Potency result in assay [1], in assay [2], in assay [3], in [4], in assay [5] and in [6] was “inactive” throughout. In addition, the Potency result in assay [7], in assay [8], in assay [9] and in assay [11] was “inactive” throughout. The Potency in [12] was 35.5 µM (active).
With `COCC(C)OC(C)=O` (configuration not stated), the Potency entry in assay [1], in [2], in assay [3], in assay [4], in assay [5] and in assay [6] was “inactive” each time. Also, the Potency result in assay [10], in [7], in assay [8] and in assay [11] was “inactive” in each case.
Regarding `CCC(C)(C)CC`, the Potency entry in assay [1], in [2], in [3], in assay [4], in [5] and in assay [6] was “inactive” throughout. Moreover, the Potency result in [7], in [8], in [12], in assay [9] and in [11] was “inactive” in each case.
Regarding `CCN(CC)CCNc1ccc(CNC=O)c2sc3ccc(OC)cc3c(=O)c12`, the Potency is 9.69 µM (active) in assay [1]; 61.1 µM (active) in assay [2]; 6.11 µM (active) in assay [3]; 30.6 µM (active) in assay [4]; 9.69 µM (active) in assay [5]; 6.33 µM (active) in assay [10]. The Potency is 31.7 µM (active) in [8], 22.4 µM (active) in [12] and 20 µM (active) in assay [11]. The Potency result in assay [6] is “inactive”.
For the molecule `O=C(O)CC(=O)C(=O)O`, the Potency entry in [1], in [2], in assay [3], in assay [4], in [5] and in assay [10] was “inactive” throughout. Moreover, the Potency entry in assay [8] and in assay [11] was “inactive” each time. The Potency in [6] is 48.7 µM (active).
As for `CC1CCC(=O)C1=O` (configuration not stated), the Potency result in assay [1], in [2], in assay [3], in [4], in [5] and in [6] was “inactive” in each case. Besides, the Potency result in [7], in assay [8], in assay [12] and in assay [11] was “inactive” throughout.
In the case of `C/C=C/C=C/CO`, the Potency result in assay [1], in [2], in assay [3], in assay [4], in [5] and in [6] was “inactive” in each case. Moreover, the Potency entry in [10] and in [12] was “inactive” throughout. Besides, the Potency in assay [11] is 63.3 µM (active).
